Potency and activity change, negative = viability loss data for 10 molecules are collected here from PubChem BioAssay (NCATS).

Results filed as inconclusive are left out. Entries that show only a call come without a potency. Unmarked numbers belong to inactive results. Active and inactive are the calls of the source. Calls come from the whole dose curve; as a rule, active = well fitted inhibition curve with a large enough effect; inconclusive = small, poorly fitted or top-dose-only effect; inactive = flat fitted curve, though single readings scatter.

The target in test [1] is Calcium and integrin-binding protein 1 (Homo sapiens) (UniProt Q99828). In words: Primary qHTS for Identification of Calcium Integrin Binding Protein 1 (CIB1) Competitor (AID 1508620).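 Note: GST tagged CIB1 binding a fluorescein labelled alphaIIb integrin peptide tracer; top concentration of the series differs between compounds.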 Summed up: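 CIB1-GST (1 uM final) and compound incubated 15 min at room temperature before adding FITC-alphaIIb peptide tracer (100 nM final). Competition for binding read by fluorescence polarization (ex 480, em 540) after another 15 min at room temperature.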

A short description of test [2]: Primary qHTS for inhibitors of nuclear receptor binding SET domain protein 2 (NSD2) in an isogenic RCH-ACV NSD2 p.E1099K mutant (9B) (AID 1645876). Note: nearly all actives have a fitted effect of over 70% in size.

Chain of Calcium and integrin-binding protein 1 (Homo sapiens) (Q99828 whole entry, looked up): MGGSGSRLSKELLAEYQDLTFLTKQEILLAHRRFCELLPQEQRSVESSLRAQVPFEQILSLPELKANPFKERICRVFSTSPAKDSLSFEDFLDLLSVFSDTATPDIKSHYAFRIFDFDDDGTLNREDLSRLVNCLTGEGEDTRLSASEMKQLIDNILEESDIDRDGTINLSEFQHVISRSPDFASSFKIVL

In the case of `CC1(C)CC2C3=CCC4[C@@]5(C)CC[C@H](OC6OCC(O)C(OC7OC(CO)C(O)C(O)C7O)C6O)C(C)(C)C5CC[C@@]4(C)[C@]3(C)C[C@H](O)[C@@]2(CO)[C@H](OC(=O)c2ccccc2)C1` (stereo not given in full), the Potency entry in test [1] was “inactive”. In test [2], the activity change, negative = viability loss is -12.4% [at 9.23 µM].

Regarding `CO[C@H]1c2cc(C(C)C)c(O)c(O)c2[C@@]23CCCC(C)(C)C2[C@@H]1OC3=O` (stereo not given in full), the Potency entry in test [1] and in test [2] was “inactive” throughout.

As to `COc1cc(CO)cc(OC)c1O[C@@H]1O[C@H](CO)[C@@H](O)[C@H](O)[C@H]1O`, the Potency result in test [1] and in test [2] was “inactive” in each case.

As to `C=C(CCO)C(=O)OCC1OCC(OC(=O)C(=C)CCO[C@@H]2O[C@H](CO)[C@@H](O)[C@H](O)[C@H]2O)C(O)C1O` (stereo not given in full), the Potency result in test [1] and in test [2] was “inactive” throughout.

As for `CC(=O)OC1CCC2(C)C(CCC3(C)C2CC=C2C4CC(C)(C)CCC4(C)CCC23C)C1(C)C(=O)O` (stereo not given), the Potency entry in test [1] and in test [2] was “inactive” each time.

With `CC1(C)CCC2(C(=O)O)CCC3(C)C(=CCC4C5(C)CCC(O)C(C)(CO)C5C(O)CC43C)C2C1` (stereo not given), the Potency result in test [1] and in test [2] was “inactive” each time.

Consider `O=C(O)c1cccc(C(=O)CCC2OC(n3cnc4c(=O)[nH]cnc43)C(O)C2O)c1` (stereo not given), for which the Potency entry in test [1] and in test [2] was “inactive” throughout.

Take `CC1=C2C(=O)C=C(CO)C2C2OC(=O)C(CS(=O)(=O)O)C2C(OC(=O)Cc2ccc(O)cc2)C1` (stereo not given): the Potency result in test [1] and in test [2] was “inactive” in each case.

In the case of `C=C1C(O)CC2C(C(=O)O)=COC(O[C@@H]3O[C@H](COC(=O)c4ccc(O)cc4)[C@@H](O)[C@H](O)[C@H]3O)C12` (stereo not given in full), the Potency entry in test [1] and in test [2] was “inactive” each time.

Turning to `Cc1ccccc1N1CCN(S(=O)(=O)C[C@]23CC[C@H](C[C@@H]2NC(=O)[C@@H](N)CCS(C)(=O)=O)C3(C)C)CC1`, the Potency entry in test [1] and in test [2] was “inactive” in each case.
